Measured values published in PubChem BioAssay (NCI).
About 83,000 compounds went through this panel and 20% of them were active in at least one assay; those are over-represented in the sample as a whole.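 Testing used 96-well plates and a 48-hour single-concentration exposure. Example: -40 means 40% of the starting cells died.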 Activity calls are given as the source filed them. How the source made its calls: active means growth percent below 10; inactive means the rest.

How the values were obtained:
Experiment in all cases: NCI-60 one-dose screen, 48 h (100 = growth as untreated, 0 = no growth, -100 = all killed)
Details in all cases: 10 µM unless noted
SR leukemia = system: SR leukemia
RPMI-8226 leukemia = system: RPMI-8226 leukemia
OVCAR-8 ovarian = system: OVCAR-8 ovarian
OVCAR-5 ovarian = system: OVCAR-5 ovarian
OVCAR-4 ovarian = system: OVCAR-4 ovarian
SK-OV-3 ovarian = system: SK-OV-3 ovarian
IGROV1 ovarian = system: IGROV1 ovarian
OVCAR-3 ovarian = system: OVCAR-3 ovarian
HS 578T breast = system: HS 578T breast
NCI/ADR-RES ovarian = system: NCI/ADR-RES ovarian
T-47D breast = system: T-47D breast
BT-549 breast = system: BT-549 breast
MDA-MB-435 melanoma = system: MDA-MB-435 melanoma
SW-620 colon = system: SW-620 colon
MCF7 breast = system: MCF7 breast
HCT-116 colon = system: HCT-116 colon
KM12 colon = system: KM12 colon
HCC-2998 colon = system: HCC-2998 colon

Measured: growth

C[C@]12CCC(=O)C=C1CC[C@H]1[C@@H]3C[C@@H](O)[C@](O)(C(=O)CO)[C@@]3(C)C[C@H](O)[C@@]12F
inactive: SR leukemia 96.3% | RPMI-8226 leukemia 67.1% | OVCAR-8 ovarian 92.8% | OVCAR-5 ovarian 86.7% | OVCAR-4 ovarian 95.7% | SK-OV-3 ovarian 72.4% | IGROV1 ovarian 97.6% | OVCAR-3 ovarian 105% | HS 578T breast 115% | NCI/ADR-RES ovarian 95.4% | T-47D breast 103% | BT-549 breast 99.4% | MDA-MB-435 melanoma 99.7% | SW-620 colon 95.5% | MCF7 breast 86.1% | HCT-116 colon 90.6% | KM12 colon 102%

O=C(C(=O)c1cc(Br)ccc1O)c1cc(Br)ccc1O
inactive: SR leukemia 24.3% | RPMI-8226 leukemia 16.6% | OVCAR-8 ovarian 64.2% | OVCAR-5 ovarian 93.4% | OVCAR-4 ovarian 42.2% | SK-OV-3 ovarian 79.6% | IGROV1 ovarian 32.3% | OVCAR-3 ovarian 15.9% | HS 578T breast 38.8% | NCI/ADR-RES ovarian 32.8% | BT-549 breast 21.7% | MDA-MB-435 melanoma 49.8% | SW-620 colon 66.5% | MCF7 breast 36.5% | HCT-116 colon 40.3% | KM12 colon 48.6%
active: T-47D breast 8.38%

O=C1c2cc3c(cc2-c2c1c1ccc(Cl)cc1c(=O)n2CCCNCCO)OCO3
active: SR leukemia -43.8% | RPMI-8226 leukemia -30.5% | OVCAR-8 ovarian -64.7% | OVCAR-5 ovarian -78.8% | OVCAR-4 ovarian -64.8% | SK-OV-3 ovarian -8.64% | IGROV1 ovarian -66.7% | OVCAR-3 ovarian -81.1% | HS 578T breast -49.6% | NCI/ADR-RES ovarian -51.1% | T-47D breast -67.1% | BT-549 breast -63.7% | MDA-MB-435 melanoma -85% | SW-620 colon -73.2% | HCT-116 colon -74.2% | HCC-2998 colon -89% | KM12 colon -78.4%

Cc1cc(=O)oc2cc(OCCn3c(C)nn(-c4ccc(Cl)cc4)c3=O)ccc12
inactive: SR leukemia 21.2% | RPMI-8226 leukemia 31% | OVCAR-8 ovarian 17.7% | OVCAR-5 ovarian 38.8% | OVCAR-4 ovarian 67.1% | SK-OV-3 ovarian 41.1% | IGROV1 ovarian 59.7% | OVCAR-3 ovarian 14.8% | HS 578T breast 34.8% | NCI/ADR-RES ovarian 24.7% | T-47D breast 47.4% | BT-549 breast 56.7% | MCF7 breast 15.8% | HCT-116 colon 15.1% | HCC-2998 colon 46.7% | KM12 colon 31.4%
active: MDA-MB-435 melanoma -38.6%

C=CCN(/C=C/CN(CC=C)CC=C)CC=C
inactive: SR leukemia 85.3% | RPMI-8226 leukemia 95.8% | OVCAR-8 ovarian 95.8% | OVCAR-5 ovarian 104% | OVCAR-4 ovarian 91.7% | SK-OV-3 ovarian 103% | IGROV1 ovarian 96.3% | OVCAR-3 ovarian 105% | HS 578T breast 109% | NCI/ADR-RES ovarian 107% | T-47D breast 101% | BT-549 breast 100% | MDA-MB-435 melanoma 105% | SW-620 colon 102% | HCT-116 colon 102% | HCC-2998 colon 110% | KM12 colon 105%

COc1ccc(-n2cnc3cc(C(=O)N4CCCCC4)ccc32)cc1
inactive: SR leukemia 94.9% | RPMI-8226 leukemia 101% | OVCAR-8 ovarian 100% | OVCAR-5 ovarian 93.1% | OVCAR-4 ovarian 100% | SK-OV-3 ovarian 99.5% | IGROV1 ovarian 112% | OVCAR-3 ovarian 108% | HS 578T breast 100% | NCI/ADR-RES ovarian 107% | T-47D breast 91% | MDA-MB-435 melanoma 102% | SW-620 colon 104% | MCF7 breast 103% | HCT-116 colon 98.3% | HCC-2998 colon 104% | KM12 colon 107%

C#C[C@]1(O)CCC2C3CCc4cc(O)ccc4C3CC[C@@]21C (stereo not given in full)
active: SR leukemia 8.3% | HS 578T breast 4.63% | MDA-MB-435 melanoma -5.44%
inactive: RPMI-8226 leukemia 28.4% | OVCAR-8 ovarian 47.5% | OVCAR-5 ovarian 78.1% | OVCAR-4 ovarian 66.8% | SK-OV-3 ovarian 43% | IGROV1 ovarian 55.2% | OVCAR-3 ovarian 16.1% | NCI/ADR-RES ovarian 13.5% | T-47D breast 50.3% | BT-549 breast 36.8% | SW-620 colon 21.2% | MCF7 breast 34.1% | HCC-2998 colon 61% | KM12 colon 21.9%

COc1cc(/C=C2\SC(N3CCCCC3)=NC2=O)ccc1OCCCCCCOc1ccc(/C=C2\SC(N3CCCCC3)=NC2=O)cc1OC
active: SR leukemia 0.724% | RPMI-8226 leukemia -5.76% | OVCAR-8 ovarian 8.07% | OVCAR-3 ovarian -82.9% | HS 578T breast 7.66% | NCI/ADR-RES ovarian 0.636% | BT-549 breast -36.6% | MDA-MB-435 melanoma -48% | SW-620 colon -24.7% | HCT-116 colon -64.3% | HCC-2998 colon -76.5% | KM12 colon -72.1%
inactive: OVCAR-5 ovarian 40.6% | OVCAR-4 ovarian 21% | SK-OV-3 ovarian 41.9% | IGROV1 ovarian 19.5% | T-47D breast 21.9%

C1=C(Cc2ccccc2)n2cnc3ncnc(c32)S1
inactive: SR leukemia 36.8% | RPMI-8226 leukemia 28% | OVCAR-8 ovarian 73.5% | OVCAR-5 ovarian 70.5% | OVCAR-4 ovarian 40.1% | SK-OV-3 ovarian 19.7% | IGROV1 ovarian 86.8% | OVCAR-3 ovarian 15.8% | HS 578T breast 75.3% | NCI/ADR-RES ovarian 56.7% | T-47D breast 29.6% | MDA-MB-435 melanoma 26.5% | SW-620 colon 69% | MCF7 breast 20.3% | HCT-116 colon 57.1% | HCC-2998 colon 70.2% | KM12 colon 69.6%

CC(C)=CCCC(C)c1ccc(C)c2c1OCN(CC1CCNCC1)C2 (stereo not given)
inactive: RPMI-8226 leukemia 23.7% | OVCAR-8 ovarian 75.3% | OVCAR-5 ovarian 81.1% | OVCAR-4 ovarian 91.7% | SK-OV-3 ovarian 87% | IGROV1 ovarian 78.7% | OVCAR-3 ovarian 77.2% | HS 578T breast 64.3% | NCI/ADR-RES ovarian 83.5% | BT-549 breast 55.8% | MDA-MB-435 melanoma 14.7% | SW-620 colon 28% | MCF7 breast 36.6% | KM12 colon 38.4%
active: SR leukemia -8.52% | T-47D breast -94.4% | HCC-2998 colon -82.1%

COc1cnc2c(c1)C(=O)c1c-2n(CCCN2CCCC2)c(=O)c2cc(F)ccc12
active: SR leukemia -9.13% | RPMI-8226 leukemia -22.8% | OVCAR-8 ovarian -13.3% | OVCAR-5 ovarian 5.78% | OVCAR-4 ovarian 4.61% | SK-OV-3 ovarian -24.6% | IGROV1 ovarian 4.37% | OVCAR-3 ovarian -29.1% | NCI/ADR-RES ovarian -3.22% | T-47D breast -4.54% | SW-620 colon -33.2% | MCF7 breast 3.93% | HCT-116 colon -77.3% | KM12 colon -12.6%
inactive: HS 578T breast 23.8% | MDA-MB-435 melanoma 16% | HCC-2998 colon 16.9%

NS(=O)(=O)c1ccc(N2CC(c3nc4ccccc4[nH]3)CC2=O)cc1 (stereo not given)
inactive: SR leukemia 95.5% | RPMI-8226 leukemia 103% | OVCAR-8 ovarian 99.9% | OVCAR-5 ovarian 84.4% | OVCAR-4 ovarian 97.3% | SK-OV-3 ovarian 89.7% | IGROV1 ovarian 97.2% | OVCAR-3 ovarian 104% | HS 578T breast 98.2% | NCI/ADR-RES ovarian 103% | T-47D breast 88.8% | MDA-MB-435 melanoma 104% | SW-620 colon 104% | MCF7 breast 94.9% | HCT-116 colon 104% | HCC-2998 colon 99.1% | KM12 colon 97.6%

Cc1ccc(NC(=O)c2sc3nc4c(cc3c2N)C(=O)CCC4)cc1
inactive: SR leukemia 63.1% | RPMI-8226 leukemia 93.4% | OVCAR-8 ovarian 98.3% | OVCAR-5 ovarian 78.6% | OVCAR-4 ovarian 106% | SK-OV-3 ovarian 37.5% | IGROV1 ovarian 95.9% | OVCAR-3 ovarian 133% | HS 578T breast 107% | NCI/ADR-RES ovarian 98.2% | T-47D breast 94.7% | MDA-MB-435 melanoma 14.6% | SW-620 colon 67% | MCF7 breast 67.7% | HCT-116 colon 91.7% | HCC-2998 colon 80.2% | KM12 colon 56.7%

CCN(CC)CCNCC(=O)Oc1ccc(/C=C/C(=O)CC(=O)/C=C/c2ccc(OC(=O)CNCCN(CC)CC)c(OC)c2)cc1OC
active: SR leukemia -1.72% | RPMI-8226 leukemia -46.2% | OVCAR-8 ovarian 3.99% | IGROV1 ovarian -24.5% | HS 578T breast -3.97% | BT-549 breast -49.4% | MDA-MB-435 melanoma -30% | SW-620 colon -26.5% | HCC-2998 colon -24.9% | KM12 colon -19.5%
inactive: OVCAR-5 ovarian 36.6% | OVCAR-4 ovarian 44.3% | SK-OV-3 ovarian 27.3% | OVCAR-3 ovarian 13.3% | NCI/ADR-RES ovarian 71.6% | T-47D breast 26.6% | MCF7 breast 11.6%

N#CC(C#N)C(C#N)C#N
inactive: SR leukemia 109% | RPMI-8226 leukemia 107% | OVCAR-8 ovarian 97.4% | OVCAR-5 ovarian 111% | OVCAR-4 ovarian 98.6% | SK-OV-3 ovarian 84% | IGROV1 ovarian 112% | OVCAR-3 ovarian 104% | HS 578T breast 102% | NCI/ADR-RES ovarian 101% | T-47D breast 87.9% | MDA-MB-435 melanoma 99.8% | SW-620 colon 99.1% | MCF7 breast 95.5% | HCT-116 colon 86.8% | HCC-2998 colon 98.4% | KM12 colon 102%

C[N+]1(C)C2CC[C@@H]1CC(OC(=O)C(O)c1ccccc1)C2 (stereo not given in full)
inactive: SR leukemia 115% | RPMI-8226 leukemia 93.9% | OVCAR-8 ovarian 108% | OVCAR-5 ovarian 106% | OVCAR-4 ovarian 110% | SK-OV-3 ovarian 117% | IGROV1 ovarian 103% | OVCAR-3 ovarian 121% | HS 578T breast 119% | NCI/ADR-RES ovarian 103% | T-47D breast 109% | BT-549 breast 99.6% | MDA-MB-435 melanoma 99.1% | SW-620 colon 109% | MCF7 breast 106% | HCC-2998 colon 96.6% | KM12 colon 109%

COc1ccc2c(c1)[n+](=O)c(/C=C/C(=O)c1cc(OC)c(OC)c(OC)c1)c(C)n2[O-]
active: SR leukemia -10.6% | RPMI-8226 leukemia -45.8% | OVCAR-8 ovarian 3.84%
inactive: OVCAR-5 ovarian 84% | OVCAR-4 ovarian 62.8% | SK-OV-3 ovarian 102% | IGROV1 ovarian 32.1% | OVCAR-3 ovarian 19.4% | HS 578T breast 90.7% | NCI/ADR-RES ovarian 52.8% | T-47D breast 28.3% | BT-549 breast 73.3% | MDA-MB-435 melanoma 34.6% | SW-620 colon 21.7% | HCT-116 colon 17.9% | HCC-2998 colon 112% | KM12 colon 80.9%

Cc1ccc(C(=O)Cc2ccccc2)c(O)c1
inactive: SR leukemia 83% | RPMI-8226 leukemia 115% | OVCAR-8 ovarian 104% | OVCAR-5 ovarian 99.1% | OVCAR-4 ovarian 107% | SK-OV-3 ovarian 127% | IGROV1 ovarian 107% | OVCAR-3 ovarian 110% | HS 578T breast 107% | NCI/ADR-RES ovarian 108% | T-47D breast 95.8% | BT-549 breast 105% | MDA-MB-435 melanoma 115% | SW-620 colon 105% | HCT-116 colon 108% | KM12 colon 110%
